Screens: PubChem, National Center for Advancing Translational Sciences (NCATS)
DT40 TDP1 CPT – qHTS for Inhibitors of human tyrosyl-DNA phosphodiesterase 1 (TDP1): qHTS in cells in presence of CPT | chicken DT40 Tdp1-/-;hTDP1 cells + 20 nM CPT, ATP luminescence, 48 h | Potency, µM (top dose mostly 46.2 µM), for the others: at the top dose activity change, negative = growth inhibition, most hits filed as inhibitors | hit rate 12% among 420,000 | AID 686979, 2013; further: nearly all actives have a fitted effect of over 55% in size
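Chicken DT40 Tdp1-/- cells complemented with human TDP1, 400 cells/well, exposed to compounds plus 20 nM camptothecin for at least 48 h at 37 C; viability read as ATP content by CellTiter-Glo luminescence.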
TDP1 inh – qHTS Assay for Inhibitors of Tyrosyl-DNA Phosphodiesterase (TDP1); Tyrosyl-DNA phosphodiesterase 1 (Homo sapiens), Q9NUW8; recombinant TDP1, AlphaScreen DNA substrate cleavage; Potency, µM (highest dose often 130 µM), for inactives: top-dose activity change, negative = inhibition, usual class: inhibitors; hit rate 0.28% among 350,000; AID 485290, 2010; further: nearly all actives have a fitted effect of over 40% in size
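Here, a 5' biotin and 3' phosphotyrosine-FITC DNA oligonucleotide reports Tdp1 activity: intact substrate bridges AlphaScreen beads, while cleavage leaves a 3' phosphate and drops signal. All incubations at room temperature.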
TDP1 cell noCPT – qHTS for Inhibitors of human tyrosyl-DNA phosphodiesterase 1 (TDP1): qHTS in cells in absence of CPT | hit rate 15% among 420,000 | DT40 Tdp1-/- hTDP1 cells, no CPT, ATP luminescence, 48 h | Potency, µM (doses to about 46.2 µM), without a hit: at the highest dose activity change, negative = growth inhibition, most hits filed as inhibitors; further: nearly all actives have a fitted effect of over 55% in size
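Camptothecin absent (DMSO only). Human TDP1-complemented DT40 knockout cells, 400 cells/well, 37 °C for minimum 48 hr; ATP measured via CellTiter-Glo, 30 min dark incubation, luminescence.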
RORgamma inh – qHTS for inhibitors of ROR gamma transcriptional activity. Drosophila S2 Gal4-RORgamma UAS-luciferase reporter, 20 h. Potency, µM (series often up to 53.6 µM), for inactives: top-dose activity change, negative = inhibition, most hits filed as inhibitors. hit rate 5.4% among 310,000. AID 2551, 2010; further: nearly all actives have a fitted effect of over 60% in size
Target sequence (P51450 whole entry, looked up, the tested form may be a part): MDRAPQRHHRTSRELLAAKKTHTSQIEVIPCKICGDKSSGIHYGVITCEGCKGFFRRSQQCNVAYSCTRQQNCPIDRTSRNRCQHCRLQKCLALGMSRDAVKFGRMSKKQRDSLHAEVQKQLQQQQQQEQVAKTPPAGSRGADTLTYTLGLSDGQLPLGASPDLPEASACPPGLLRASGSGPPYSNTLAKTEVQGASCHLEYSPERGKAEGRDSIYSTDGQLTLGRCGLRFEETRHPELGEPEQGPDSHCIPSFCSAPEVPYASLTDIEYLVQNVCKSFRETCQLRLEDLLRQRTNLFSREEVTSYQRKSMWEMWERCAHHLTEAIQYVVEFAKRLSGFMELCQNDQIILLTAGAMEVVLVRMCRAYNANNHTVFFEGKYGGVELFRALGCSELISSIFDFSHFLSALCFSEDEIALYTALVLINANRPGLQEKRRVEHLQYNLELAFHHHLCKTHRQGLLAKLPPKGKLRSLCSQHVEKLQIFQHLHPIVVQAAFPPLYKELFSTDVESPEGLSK
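ROR gamma transcriptional activity was tracked as Gal4-UAS luciferase output in stably transfected Drosophila Schneider cells, with compound added 1 hr before 700 uM copper sulfate induction and a 20 hr ambient-temperature incubation.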
Gal4-VP16 FLuc – VP16 counterscreen qHTS for inhibitors of ROR gamma transcriptional activity | Drosophila S2 Gal4-VP16 UAS-luciferase, luminescence, 20 h | Potency, µM (titrated, usually from 53.6 µM), without a hit: at the highest dose activity, negative = inhibition, usual class: inhibitors | hit rate 3.5% among 310,000 | AID 2546, 2010;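 further: Gal4-VP16 expression switched on by copper sulfate through the metallothionein promoter; nearly all actives have a fitted effect of over 50% in size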
Starred values were filed as active, the others as inactive; u = inconclusive; x = no result shown; [ ] = remark or other dose. Hits are enriched below; roughly 19% of the tested compounds scored in any of these assays. The call rests on the fitted dose curve; in most records, active means well fitted curve in the direction sought with a large enough effect; inconclusive means small, poorly fitted or top-dose-only effect, or another doubt; inactive means no such curve, though single readings can be large; an effect the other way counts as inactive or inconclusive. On the % scale 0 is the no-effect control and ±100 the full control effect; potency means the concentration at half of the fitted maximal effect.

SMILES	DT40 TDP1 CPT	TDP1 inh	TDP1 cell noCPT	RORgamma inh	Gal4-VP16 FLuc
O=C1Nc2c(Cl)cccc2C1=O	15µM*	x	23µM*	x	x
COC(C[C@H](O)[C@@H](C)[C@@H](O)COCc1ccccc1)OC	-6%	-2%	-2%	-2%	-5%
CCN1CCN(CCCN(Cc2ccco2)C(=S)Nc2ccc(Cl)c(C)c2)CC1	-15%	1%	u	9%	7%
Cc1ccc(Nc2nc(CSc3n[nH]c(N)n3)cs2)cc1	3%	2%	5%	13µM*	-13%
C=CCOc1nc2c(c(=O)n(C)c(=O)n2C)n1Cc1ccccc1Cl	16µM*	3%	23µM*	-9%	u
CC1Cc2ccccc2N1C(=O)CSc1nn2c(=O)c(C(C)(C)C)nnc2s1 (stereo not given)	u	3%	u	-37%	5%
O=C(COc1ccc(Cl)cc1)Nc1ccc(Cc2ccncc2)cc1	u	3%	u	u	-28%
COc1cc2c(cc1OC)CN(C(=O)c1ccc(Cl)c(S(=O)(=O)N3CCCC3)c1)CC2	23µM*	1%	u	x	x
Clc1ccc(OCCn2c(-c3ccco3)nc3ccccc32)cc1	u	8%	u	u	u
O=C(Cn1ncc(Cl)c(Cl)c1=O)N1CCc2ccccc21	4.6µM*	6%	6.5µM*	u	u
CN(c1ccccc1C(=O)NCC1CCCO1)S(C)(=O)=O (stereo not given)	3%	0%	-19%	1%	5%
CCOc1ccccc1N(C(=O)c1snc(C(N)=O)c1N)C(C(=O)NCC1CCCO1)c1ccc2ncccc2c1 (stereo not given)	-1%	13%	-2%	u	0%
CNC(=O)C(=O)Nc1cc2c3c(c1)CCN3C(=O)CC2	-13%	2%	30%	-22%	0%
O=[N+]([O-])c1ccc(Cl)c(/C=N/N2CCN(Cc3ccccc3Cl)CC2)c1	u	11%	21µM*	16%	-5%
COc1cccc(/C=C2\SC(=S)N(CCC(=O)N3CCCCC3CCO)C2=O)c1 (stereo not given)	13µM*	6%	18µM*	u	-29%
COc1ccc(C(=O)Nc2ccncc2)c(OC)c1	3%	6%	-26%	-16%	2%
CCOc1cccc(C(=O)Nc2ccc3oc(-c4cccnc4)nc3c2)c1	u	x	u	29%	-8%
COc1cccc(C2=NOC(C(=O)NCc3ccco3)C2)c1 (stereo not given)	9.2µM*	7%	13µM*	10%	-7%
CC1(C)C2(Cl)C(Cl)C(Cl)C(Cl)(C(Cl)Cl)C1(Cl)C2Cl (stereo not given)	-14%	6%[56.1 µM]	-8%	-13%	-12%
CSc1ccc(Cl)c(C(=O)Nc2ccc(N3CCOCC3)cc2)c1	-28%	3%	-18%	24%	4%
CC(C)N(CCO)Cc1nc(N2CCOCC2)c2cc(Cl)ccc2n1	u	x	21µM*	x	x
COCC(=O)N(C)C[C@@H]1Oc2cc(Br)ccc2S(=O)(=O)N([C@H](C)CO)C[C@H]1C	-1%	x	0%	x	x
Cc1ccc(CC(=O)Nc2c(C(=O)N3CCN(c4ccccc4)CC3)oc3ccccc23)cc1	23µM*	9%	u	x	x
O=C(O)c1cc(-c2ccc(/C=C3\NC(=O)N(c4ccc(Cl)cc4)C3=O)o2)ccc1Cl	-7%	6.3µM*	-11%	-23%	3%
O=C(CCC(=O)Nc1ccc(Cl)cc1Cl)NNC(=O)[C@@H]1CCCC[C@@H]1C(=O)O	4%	0%	-1%	41%	-7%
SMILES	DT40 TDP1 CPT	TDP1 inh	TDP1 cell noCPT	RORgamma inh	Gal4-VP16 FLuc
COc1cc(Cl)ccc1OCc1cc(C(=O)N2C[C@]3(C)C[C@H]2CC(C)(C)C3)no1	u	-1%	16µM*	30%	u
COc1cc(/C=N/n2cnnc2)ccc1OC(=O)c1cccnc1	u	7%	u	u	11µM*
O=C(Nc1c(Cl)cc([N+](=O)[O-])cc1Cl)c1cc(Cl)ccc1O	2.5µM*	4%	2µM*	x	x
Cc1cccc(N(C)S(=O)(=O)c2c(C(=O)N3CCCCCC3)c(C)n(C)c2C)c1	16µM*	7%	21µM*	x	x
CCCCOC(=O)Cn1c(=O)n(CC(=O)OCCCC)c2ccccc21	-12%	0%	-20%	-6%	-9%
CCN(CC)S(=O)(=O)c1ccc2oc(C(=O)N3CCCCCC3)c(C)c2c1	u	2%	9.2µM*	6%	-12%
CC(C)Cn1c(=O)c2ccccc2n2c(-c3ccc(Br)cc3)nnc12	u	9%	u	x	x
Cc1ccc2nsnc2c1S(=O)(=O)N(Cc1ccco1)Cc1cc2ccc(C)c(C)c2[nH]c1=O	6%	1%	u	16%	-1%
O=C(CN1c2cccc3cccc(c23)S1(=O)=O)Nc1ccc(S(=O)(=O)N2CCOCC2)cc1	-2%	-6%	u	10%	-14%
Fc1ccc(-c2n[nH]c(=S)n2/N=C/c2c[nH]c3ccccc23)cc1	7.3µM*	-3%	6.5µM*	u	0%
COc1ccccc1C1CCN(C(=O)c2cnn(-c3ccccc3)c2C)CC1	21µM*	5%	15µM*	-67%	u
Cc1ccc(C(=O)Nc2ccccc2-c2ccccc2)cc1S(=O)(=O)Nc1cccc(C)c1C	u	6%	21µM*	-16%	3%
COc1ccc(Cl)cc1NC(=O)CSc1nc(N2CCOCC2)nc(N2CCOCC2)n1	u	1%	u	-29%	-8%
Cc1ccc2c(c1)cc(C)c1nnc(SCC(=O)NCc3ccco3)n12	u	-12%	-27%	-1%[10 µM]	-3%
CC(C)C[C@H](NC(=O)c1nc[nH]c1C(=O)N1CCNCC1)C(=O)OCc1ccccc1	u	-10%	-13%	x	x
